Screening data as filed in PubChem BioAssay.
Most compounds without a hit are left out; they make up all but 8% or so of the library.
SW480 rerep – induces DNA re-replication in SW480 colon adenocarcinoma cells; 1.8% of 340,000 active; Potency, µM (doses to about 46.1 µM), for inactives: at the top dose re-replication activation, hits mostly activators; SW480 DNA re-replication, Hoechst DNA content imaging, 48 h; AID 624297; also: % of control where 0% means no effect; nearly all actives have a fitted effect of over 55% in size
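Compounds, transferred as 23 nL by pin tool, were incubated with cells for 48 hr; DNA content per nucleus was then quantified by Hoechst staining and fluorescence plate imaging.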
KB-3-1 tox – kills parental KB-3-1 adenocarcinoma cells; KB-3-1 viability, CellTiter-Glo ATP luminescence, 72 h; Potency, µM (top dose mostly 46.1 µM), usual class: cytotoxic; 1.4% of 400,000 active; AID 1347075; also: % is scaled to controls: 0 for no effect and ±100 for the full control effect; nearly all actives have a fitted effect of over 60% in size
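Using CellTiter-Glo luminescence, growth of non-resistant KB-3-1 adenocarcinoma cells is assessed 72 h after pin-tool compound addition at 37 °C. Normalized responses across the concentration series yield fitted curves.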
HT1080-NT tox – kills 2HG-producing HT-1080-NT fibrosarcoma cells; Potency, µM (highest dose often 46.1 µM), for inactives: top-dose activity, negative = less viability, most hits filed as cytotoxic; HT-1080-NT fibrosarcoma viability, CellTiter-Glo ATP luminescence, 48 h; 1.6% of 360,000 active;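 also: NT is the 2HG producing partner of a matched IDH1 knockdown line; 0% = DMSO-treated cells and -100% = media-only wells without cells; nearly all actives have a fitted effect of over 55% in size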
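Viability by CellTiter-Glo luminescence after 48 h compound exposure at 37C of HT-1080-NT cells (750/well, RPMI, 5% FBS). % activity scaled between DMSO wells and medium-only wells, then curve-fitted and categorized by curve class.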
MCF10A rerep – DNA re-replication induction in MCF 10a cells; 2.9% of 350,000 active; MCF 10A DNA re-replication, Hoechst nuclear intensity, 48 h; AID 624296; Potency, µM (titrated, usually from 46.1 µM), for the others: at the highest dose activity, positive = re-replication, usual class: activators; also: % of control where 0% means no effect; nearly all actives have a fitted effect of over 50% in size
KB-V1 MDR tox – KB-V1 MDR subline cytotoxicity | KB-V1 MDR cells viability, CellTiter-Glo, 72 h | Potency, µM (doses to about 46.1 µM), most hits filed as cytotoxic | 3.4% of 400,000 active | AID 1347076; also: % is scaled to controls: 0 for no effect and ±100 for the full control effect; nearly all actives have a fitted effect of over 60% in size
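Potencies derive from concentration-effect curves fitted to normalized luminescence (CellTiter-Glo) of KB-V1 cells treated for 72 h at 37 degrees C in phenol-red-free DMEM containing 10% FBS.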
HT1080 IDH1KD tx – toxicity to HT-1080 IDH1 knockdown cells (counter line) | 2% of 360,000 active | Potency, µM (series often up to 46.1 µM), without a hit: at the highest dose activity, negative = toxicity, actives largely listed as cytotoxic | HT-1080 IDH1 knockdown viability, ATP luminescence, 48 h;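 also: 0% = DMSO wells and -100% = cell-free medium wells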
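IDH1KD HT-1080 cells, 750/well, RPMI + 5% FBS; compound pinned after 2 h settling; 48 h, 37 °C; CellTiter-Glo luminescence; % activity normalised to DMSO and no-cell wells; curves fitted, classed by r2 and efficacy.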
The depositor's hits bear a star; i = inactive; ? = inconclusive; . = not tested or not shown; [ ] = another dose, or the depositor's remark. Calls follow the shape of the dose curve; as a rule, active = well fitted curve in the direction sought with a large enough effect; inconclusive = small, poorly fitted or top-dose-only effect, or another doubt; inactive = no such curve, though single readings can be large; an effect the other way counts as inactive or inconclusive. Potency is read from the fitted curve at half-maximal effect.

SMILES	SW480 rerep	KB-3-1 tox	HT1080-NT tox	MCF10A rerep	KB-V1 MDR tox	HT1080 IDH1KD tx
CCOc1ccc(-c2cc(C(=O)N3CCN(S(=O)(=O)c4cc(Cl)ccc4OC)CC3)[nH]n2)cc1	.	i	.	.	?	.
Cc1ccc(Cn2c(C(C)Nc3nc(-c4ccc(Cl)c([N+](=O)[O-])c4)cs3)nc3cc(C(F)(F)F)ccc32)cc1 (stereo not drawn)	0.92µM*	i	-4%	-31%	i	-4%
CC(=O)C1=C(O)C(=O)N(c2ccc(Br)cn2)C1c1cccc([N+](=O)[O-])c1 (stereo not drawn)	?	i	1%	-1%	i	-2%
Brc1cc(Br)c2nc(-c3ccc(N4CCOCC4)cc3)ccc2c1	8.2µM*	i	-10%	9.2µM*	?	-14%
c1ccc2c(N3CCCCCC3)nc(-c3ccncc3)nc2c1	0%	i	-5%	?	18µM*	?
Cc1ccc(CCNC(=O)CN(c2ccc(C(C)C)cc2)S(=O)(=O)c2c(C)nn(C)c2C)cc1	.	i	.	.	i	.
CC(=O)C1=C(O)C(=O)N(c2ccc(Br)cn2)C1c1ccc(F)cc1 (stereo not drawn)	7.3µM*	i	?	9%	?	26%
CCOc1cc(S(=O)(=O)N(Cc2ccccc2)Cc2ccccc2)c(OCC)cc1-n1cnnn1	-5%	i	3%	-13%	3.7µM*	-3%
Cc1c(CN2CCC(CO)(CCOc3ccccc3)CC2)[nH]c2c(Cl)cccc12	?	?	21µM*	?	?	18µM*
CCN1CCN(C(=O)/C=C/c2ccc(C)o2)CC1	69%	i	15%	-64%	?	8%
O=C(NC1CCN(C(=O)N2c3ccccc3Sc3ccccc32)CC1)c1ccccc1Cl	-1%	i	?	-13%	?	?
O=C(CCn1cnc2onc(-c3ccc(F)cc3)c2c1=O)N1CCN(c2ccccc2)CC1	.	i	.	.	i	.
Cc1ccc(N(CCC#N)C(=O)CCl)cc1C	7.3µM*	?	9.2µM*	23µM*	?	13µM*
Cc1cc(NC(=O)NC(=O)c2ccccc2NC(=O)C(C)N)ccc1Oc1ncc(Br)cn1 (stereo not drawn)	2.9µM*	0.23µM*	?	?	0.73µM*	0.092µM*
Nc1cccc2[nH]cnc12	.	i	.	.	i	.
COc1cc(/C=C/C(=O)/C=C(O)/C=C/c2ccc(O)c(OC)c2)ccc1O	30µM*	?	?	33µM*	i	?
COc1ccc(N=C2C(=O)Nc3ccccc32)cc1	?	i	?	23%	i	-22%
CN(Cc1ccccc1)C(=O)COC(=O)CNS(=O)(=O)c1ccc2ccccc2c1	-3%	i	0%	4%	i	-12%
CC(=O)N1c2ccc(S(=O)(=O)N3CCC(C(=O)Nc4ccc(F)cc4)CC3)cc2CC1C (stereo not drawn)	-5%	i	-2%	5%	i	-14%
CCCCCCCCN1C(=O)[C@H](CC(=O)NCc2cccc(C(F)(F)F)c2)C[C@@]2(C(=O)OC)CC(C)(C)CC=C12	.	?	?	.	23µM*	?
COc1ccc(-n2c(/C=C(\C)O)nc(=O)c3c(C)cc(C)nc32)cc1	0%	i	-1%	2%	7.3µM*	4%
Oc1ccc(C=NNC(=S)Nc2ccccc2)nc1	.	16µM*	?	.	i	4.6µM*
Cc1cccc(Oc2nc(-c3ccncc3)nc3ccccc23)c1	12%	i	?	?	i	?
O=C(Nc1ccc2c(c1)OCCO2)C1CCN(S(=O)(=O)c2cccs2)CC1	-1%	i	-1%	10%	15µM*	22%
O=c1c(Cl)c(Cl)cnn1Cc1nnc(-c2ccccc2Br)o1	4.6µM*	i	12µM*	3.3µM*	?	9.2µM*
SMILES	SW480 rerep	KB-3-1 tox	HT1080-NT tox	MCF10A rerep	KB-V1 MDR tox	HT1080 IDH1KD tx
Cn1nnnc1NN=Cc1ccccc1	.	i	14%	.	18µM*	2%
CC(C)c1ccc(NC2CCCN(C(=O)c3cccc4nccnc34)C2)cc1 (stereo not drawn)	12%	i	-7%	1%	i	-15%
CC1C2(C)OC(=N)C(C#N)(C(C)O2)C1(C#N)C#N (stereo not drawn)	1.3µM*	i	18%	?	i	1%
Cc1c(C(=S)Nc2ccccc2)cnn1-c1ccccc1	-9%	i	-2%	-1%	21µM*	-9%
Cc1csc(NC(=O)C2CC(=O)N(c3ccc4c(c3)OCCO4)C2)n1 (stereo not drawn)	-22%	i	7%[9.24 µM]	-5%	i	5%
CCCOc1ccc(C(=O)Nc2ccc3oc(-c4ccc5ccccc5c4)nc3c2)cc1	.	i	.	.	i	.
CC1=C(C(=O)Nc2ccc(F)cc2F)C2(CCCCCC2)OC1=O	.	?	.	.	i	.
CCOc1ccc(S(=O)(=O)Nc2cccc(OC)c2)cc1	?	i	?	?	?	10µM*
COc1cccc(C2(O)CCN(C(=O)c3cccs3)CC2)c1	1%	i	4%	-2%	i	1%
